Source: PubChem BioAssay AID1159580 (chemical genetic matrix, 2015)
About 2,000 (36%) of roughly 5,500 compounds were called active. Roughly 18% stayed inconclusive and do not appear here. Rule as the data show it: active = normalized growth mostly below about 0.91 (no sharp cut-off); inconclusive = no clear call, values can overlap the other calls; inactive = mostly above about 0.92. Some of the results follow.

Assay: chemical genetic growth profiling, strain panel (AID 1159580);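 also: tested at 20 µM; growth read once vehicle control cultures reached saturation at 30 °C; 1 = growth at the plate median or of vehicle wells; lower values mean less growth of the strain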
Conditions: S. cerevisiae deletion strains, growth OD
[1] = locus YAL040C, strain CLN3, active compounds read low
[2] = locus YCL061C, strain MRC1 (second series), active compounds read low
[3] = locus YDR363W, strain ESC2, active compounds read low
[4] = locus YER002W, strain NOP16, active compounds read low
[5] = locus YGR229C, strain SMI1, active compounds read low
[6] = locus YMR263W, strain SAP30, active compounds read low
[7] = locus YNL128W, strain TEP1, active compounds read low
[8] = locus YNL175C, strain NOP13, active compounds read low
[9] = locus YNL197C, strain WHI3, active compounds read low
[10] = locus YNL224C, strain SQS1, active compounds read low
[11] = locus YNL322C, strain KRE1, active compounds read low
[12] = locus YOR083W, strain WHI5 (second series), active compounds read low
[13] = locus YPL055C, strain LGE1, active compounds read low
[14] = locus YPL241C, strain CIN2, active compounds read low
[15] = locus YMR307W, strain GAS1, active compounds read low

Measured: normalized growth

O=C(Nc1cc(C(=O)Nc2ccc(S(=O)(=O)O)cc2S(=O)(=O)O)cc(C(=O)Nc2ccc(S(=O)(=O)O)cc2S(=O)(=O)O)c1)Nc1cc(C(=O)Nc2ccc(S(=O)(=O)O)cc2S(=O)(=O)O)cc(C(=O)Nc2ccc(S(=O)(=O)O)cc2S(=O)(=O)O)c1
inactive: locus YAL013W, strain DEP1, active compounds read low 0.995 | [1] 1.01 | [2] 0.998 | locus YDR150W, strain NUM1, active compounds read low 0.997 | [3] 0.954 | [4] 1.02 | locus YGR078C, strain PAC10, active compounds read low 0.987 | [5] 0.995 | [6] 0.99 | [7] 1 | [8] 1.01 | [9] 1.01 | [10] 0.993 | [11] 1.02 | [12] 0.993 | [13] 0.968 | [14] 1.01

CC(C)(C)c1o[nH]c(=O)c1CC(N)C(=O)O (stereo not given)
inactive: [1] 1.03 | [2] 1.01 | [4] 1 | [15] 0.968 | [7] 1 | [8] 1 | [9] 0.991 | [10] 0.992 | [11] 0.997 | [12] 1 | [14] 1.02

CC1=C[C@@H]2c3cccc4[nH]cc(c34)C[C@H]2N(C)C1
inactive: [1] 0.988 | [4] 0.993 | locus YJR075W, strain HOC1, active compounds read low 1 | [6] 0.996 | [15] 1.01 | [8] 1 | [9] 1.01 | [10] 0.987 | [12] 1

Clc1cc(I)cc(Cl)c1NC1=NCCN1
inactive: [1] 1.01 | [2] 1.01 | [3] 1.02 | [4] 1.01 | [15] 0.987 | [8] 1.01 | [9] 1.01 | [10] 1.01 | [12] 1.06 | [13] 0.986

N=S(=O)(O)Cc1noc2ccccc12
inactive: [1] 0.966 | [2] 1 | [3] 1.03 | [4] 1.01 | [5] 1.01 | [15] 1.01 | [7] 1.05 | locus YNL153C, strain GIM3, active compounds read low 0.998 | [8] 0.996 | [9] 1.02 | [10] 1.01 | [12] 1 | [14] 1.01
